The values that follow come from PubChem BioAssay (NCATS).

Calls of active or inactive are those of the source. Calls follow the shape of the full dose curve.
Potency is read from the fitted curve at half-maximal effect.

Glucocorticoid receptor (Homo sapiens), sequence (P04150 whole entry, looked up): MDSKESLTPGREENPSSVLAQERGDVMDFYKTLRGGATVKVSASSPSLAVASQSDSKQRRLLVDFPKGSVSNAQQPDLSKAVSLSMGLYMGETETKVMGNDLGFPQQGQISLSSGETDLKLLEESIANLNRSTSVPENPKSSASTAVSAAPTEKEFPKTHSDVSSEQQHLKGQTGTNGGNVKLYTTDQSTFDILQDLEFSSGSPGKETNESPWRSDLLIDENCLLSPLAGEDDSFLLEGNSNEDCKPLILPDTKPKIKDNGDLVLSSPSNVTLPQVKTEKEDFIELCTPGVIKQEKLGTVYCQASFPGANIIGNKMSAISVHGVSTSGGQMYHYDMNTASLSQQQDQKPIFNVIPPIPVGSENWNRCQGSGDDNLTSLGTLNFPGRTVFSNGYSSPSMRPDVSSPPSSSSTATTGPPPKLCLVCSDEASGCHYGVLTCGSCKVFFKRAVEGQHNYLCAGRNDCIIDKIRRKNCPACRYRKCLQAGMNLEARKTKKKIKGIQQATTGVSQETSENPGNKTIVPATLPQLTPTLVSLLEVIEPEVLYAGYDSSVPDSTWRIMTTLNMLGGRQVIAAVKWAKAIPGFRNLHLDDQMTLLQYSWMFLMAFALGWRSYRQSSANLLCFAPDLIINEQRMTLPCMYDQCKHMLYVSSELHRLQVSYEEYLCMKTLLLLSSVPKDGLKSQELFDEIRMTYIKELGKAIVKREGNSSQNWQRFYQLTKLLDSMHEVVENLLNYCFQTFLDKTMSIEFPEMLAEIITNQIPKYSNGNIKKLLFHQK

For the assay, the target named is Glucocorticoid receptor (Homo sapiens) (UniProt P04150). Kind of assay: GR-EFC Redistribution (AID 451). The note with it: CHO-K1 GR-EFC translocation, beta-gal luminescence, 2 h. An excerpt:
NIH Molecular Libraries Screening Centers Network [MLSCN]
NIH Chemical Genomics Center [NCGC]
The glucocorticoid receptor (GR) is a cytoplasmic receptor that belongs to the nuclear receptor family of ligand-dependent transcription factors. Upon glucocorticoid binding to its receptor, the glucocorticoid-GR complex translocates into the nucleus, where it binds as a dimer to specific DNA sequences (glucocorticoid response elements), enhancing or suppressing transcription of a wide variety of glucocorticoid-responsive genes. In addition to their important roles in normal physiology and metabolism, glucocorticoids are administered exogenously as treatments for a wide variety of allergic, autoimmune, and neoplastic conditions. Identification of compounds that modulate aspects of GR signalling would be useful in dissecting glucocorticoid response pathways as well as developing GR modulators with more targeted clinical effects.
Traditionally, GR modulators have been identified using receptor binding or direct transactivation assays. However, assays for glucocorticoid-dependent nuclear translocation can also be used to screen for compounds affecting GR signaling.
Immunocytochemical staining has been used to assay for GR translocation, but is not suitable for high throughout screening due to the multiple reagent addition and wash steps required. Recently, a novel cell-based GR assay in Enzyme Fragment Complementation (EFC) format was developed by DiscoveRx (Fremont, CA). The assay uses EFC of b-galactosidase (b-gal) as an indicator of GR-translocation in engineered CHO-K1 biosensor cells. The enzyme acceptor (EA) fragment of b-gal resides in the nucleus , as designed through the use of a proprietary set of sequence additions and modifications. The small peptide enzyme donor (ED) fragment of b-gal is fused directly to the C-terminus of GR, and is localized in the cytoplasm is the absence of receptor signaling. Upon binding to a GR ligand, the complex translocates to the nucleus, where intact enzyme activity is restored by complementation and b-gal activity is detected. We optimized this GR-EFC assay in homogenous 1536-well plate assay format for high throughput screening.
NCGC Assay Protocol Summary:
CHO-K1 cells stably expressing NLS-enzyme acceptor fragment (EA) of b-gal and GR-enzyme donor (ED) fragment of b-gal were maintained in F12 medium (Invitrogen, Carlsbad, CA) at 37 Celsius degrees under a humidified atmosphere containing 5% CO2 and 95% air. The medium contained 10% FBS, 2 mM L-glutamine, 50 U/ml penicillin 50 ug/ml streptomycin, and 250 ug/ml hygromycin and 500 ug/ml G418 (Invitrogen).
GR-translocation was measured beta-gal enzyme activity using the PathHunter Detection Kit containing cell membrane permeablizing reagent and beta-gal substrate (DiscoveRx, Fremont, CA). All compounds were screened as titrations from 0.6 nM to 46 uM final concentration. The assay was performed in 1536-well format as follows:
5 uL cell suspension (1,000 cells)/well
Incubation at 37 Celsius degrees for two hours
1.25 uL 1X detection buffer from the kit supplied by DiscoveRx
Incubation at room temperature for one hour
Read plate in luminescence mode in ViewLux plate reader (PerkinElmer)
Keywords: NIH Roadmap, MLSCN, MLI, MLSMR, GR-EFC, GREFC, qHTS, NCGC
As for `COc1ccc2c(c1)[C@]1(C)CCC[C@](C)(CO)[C@@H]1CC2`, the Potency is > 46 µM (inactive). Then `O=C(/C=C\c1ccc(O)c(O)c1)O[C@H]1C[C@@](O)(C(=O)O)C[C@H](O)[C@@H]1O`, with > 46 µM (inactive); and `CC(C)C[C@@H](CC(=O)N[C@@H](CCC(=O)O)CC(=O)O)NC(=O)[C@@H]1CNCC[C@H]1NC(=O)C[C@@H](NC(=O)C[C@H](Cc1c[nH]c2ccccc12)NC(=O)[C@@H]1CCCC[C@H]1N)C(C)C`, with > 46 µM (inactive); and `CC(C)C[C@@H](CC(=O)N[C@H](CC(=O)N[C@@H]1CCNC[C@H]1C(=O)N[C@H](CC(=O)N[C@@H](CCC(=O)O)CC(=O)O)Cc1ccccc1)C(C)C)NC(=O)[C@@H]1CCCC[C@H]1N`, with > 46 µM (inactive). Regarding `NCCC[C@@H](CC(=O)N[C@@H]1CCNC[C@H]1C(=O)N[C@H](CC(=O)N[C@@H](CCC(=O)O)CC(=O)O)Cc1ccccc1)NC(=O)C[C@H](Cc1c[nH]c2ccccc12)NC(=O)[C@@H]1CNCC[C@H]1N`, the Potency was > 46 µM (inactive). Then `COc1ccc([C@@H]2CC(=O)c3c(O)cc(O[C@@H]4O[C@@H](CO[C@@H]5O[C@@H](C)[C@@H](O)[C@@H](O)[C@H]5O)[C@@H](O)[C@@H](O)[C@H]4O)cc3O2)cc1O`, with > 46 µM (inactive); and `C[C@@]12CCC(=O)C=C1CC[C@@H]1[C@@H]2[C@H](O)C[C@]2(C)[C@@H]1CC[C@]2(O)C(=O)COC(=O)CCC(=O)O`, with 1.12 µM (active). As to `CC(C)(C)c1cc(Br)c(O)c(CN(Cc2cc(C(C)(C)C)cc(Br)c2O)C2CCCCC2)c1`, the Potency was > 9.22 µM (inactive). In the case of `NCCC[C@@H](CC(=O)N[C@@H]1CCNC[C@H]1C(=O)N[C@H](CC(=O)N[C@@H](CCC(=O)O)CC(=O)O)Cc1ccccc1)NC(=O)C[C@H](Cc1ccccc1)NC(=O)[C@@H]1CCCC[C@H]1N`, the Potency was > 46 µM (inactive). As for `CC(=O)O[C@H]1C(=O)[C@]2(C)[C@H]([C@H](OC(=O)c3ccccc3)[C@@]3(O)C[C@H](OC(=O)[C@@H](O)[C@@H](NC(=O)c4ccccc4)c4ccccc4)C(C)=C1C3(C)C)[C@]1(OC(C)=O)CO[C@@H]1C[C@@H]2O`, the Potency was > 46 µM (inactive).

As for `CC(C)C[C@@H](CC(=O)N[C@@H](CCC(=O)O)CC(=O)O)NC(=O)[C@@H]1CNCC[C@H]1NC(=O)C[C@H](CCCN)NC(=O)C[C@H](Cc1c[nH]c2ccccc12)NC(=O)[C@@H]1CNCC[C@H]1N`, the Potency is > 46 µM (inactive).

As for `CC(C)C[C@@H](CC(=O)N[C@@H](CCCN)CC(=O)N[C@@H]1CCCC[C@H]1C(=O)N[C@H](CC(=O)N[C@@H](CCC(=O)O)CC(=O)O)Cc1ccccc1)NC(=O)[C@@H]1CNCC[C@H]1N`, the Potency is > 46 µM (inactive). On to `Nc1ccn([C@@H]2O[C@@H](CO)[C@@H](O)[C@H]2O)c(=O)n1`, for which the Potency was > 46 µM (inactive). Then `C[N+](C)(C)[C@@H](C1=CCCC1=O)c1ccccc1`, with > 9.22 µM (inactive); and `CNCC[C@H](Oc1ccccc1C)c1ccccc1`, with > 46 µM (inactive). As for `NCCC[C@@H](CC(=O)N[C@@H]1CCCC[C@H]1C(=O)N[C@H](CC(=O)N[C@@H](CCC(=O)O)CC(=O)O)Cc1c[nH]c2ccccc12)NC(=O)C[C@H](CO)NC(=O)[C@@H]1CCCC[C@H]1N`, the Potency is > 46 µM (inactive). Next, `NCCC[C@@H](CC(=O)N[C@@H]1CCCC[C@H]1C(=O)N[C@H](CC(=O)N[C@@H](CCC(=O)O)CC(=O)O)Cc1c[nH]c2ccccc12)NC(=O)C[C@H](Cc1ccccc1)NC(=O)[C@@H]1CCCC[C@H]1N`: > 46 µM (inactive).

With `CCOC(=O)C1=C(C)NC(C)=C(C(=O)OC)[C@H]1c1cccc(Cl)c1Cl`, the Potency was > 46 µM (inactive). Then `COc1ccc2c(c1)CN([C@H](C)[C@@H]1CC[C@@H]3[C@H]4CC[C@H]5C[C@@H](O)CC[C@@]5(C)[C@H]4CC[C@]31C)CO2`, with > 9.22 µM (inactive). For the compound `COc1cccc(-c2oc3ccccc3c(=O)c2O)c1`, the Potency is > 46 µM (inactive). Turning to `O=C(O)[C@@H]1CCCN[C@H]1C(=O)O`, the Potency is > 46 µM (inactive). Next, `CN1C[C@H](C(=O)N[C@]2(C)O[C@]3(O)[C@H]4CCCN4C(=O)[C@H](Cc4ccccc4)N3C2=O)C[C@H]2c3cccc4[nH]cc(c34)C[C@@H]21`: > 20.6 µM (inactive); `O=C(O)c1cc(Cl)cc(Cc2cc(Cl)cc(C(=O)O)c2O)c1O`: > 9.22 µM (inactive); `N#C[C@@H](Cc1ccc(O)c(O)c1)C(=O)N1CCc2ccccc21`: > 46 µM (inactive). `O=c1c(O)c(-c2cccc(O)c2)oc2ccccc12`: the Potency is > 46 µM (inactive). Take `C/C(=C\CNc1ncnc2c1ncn2[C@@H]1O[C@@H](CO)[C@@H](O)[C@H]1O)CO`: the Potency is > 46 µM (inactive).

Regarding `OC[C@@H]1O[C@@H](n2cnc3c(NCCc4ccccc4)ncnc32)[C@@H](O)[C@H]1O`, the Potency is > 46 µM (inactive). For `CC(C)C[C@@H](CC(=O)N[C@H](CC(=O)N[C@@H]1CCCC[C@H]1C(=O)N[C@H](CC(=O)N[C@@H](CCC(=O)O)CC(=O)O)Cc1ccccc1)C(C)C)NC(=O)[C@@H]1CNCC[C@H]1N`, the Potency was > 46 µM (inactive). Turning to `COc1ccc([C@@H]2OC[C@]3(COC(C)=O)[C@H](C)C=C(C)[C@@H]2[C@H]3C)cc1`, the Potency was > 46 µM (inactive). `CC1(C)CCC(C)(C)c2cc(C(=O)Nc3ccc(C(=O)O)cc3)ccc21`: the Potency was > 46 µM (inactive). Next, `CC(C)OC(=O)c1cc2c(OC[C@@H](O)CNC(C)(C)C)cccc2[nH]1`: > 46 µM (inactive).

For `C=C1C(=O)O[C@H]2C[C@@]3(C)CCCC(=C)[C@@H]3C[C@H]12`, the Potency is > 46 µM (inactive).

`O=c1cc(-c2ccccc2)oc2cc(O[C@H]3O[C@H](CO)[C@@H](O)[C@H](O)[C@@H]3O)c(O)c(O)c12`: the Potency is > 46 µM (inactive). `NCCC[C@@H](CC(=O)N[C@@H]1CCNC[C@H]1C(=O)N[C@H](CC(=O)N[C@@H](CCC(=O)O)CC(=O)O)Cc1ccccc1)NC(=O)C[C@H](Cc1c[nH]c2ccccc12)NC(=O)[C@@H]1CCCC[C@H]1N`: the Potency is > 46 µM (inactive).

Consider `COc1cc(/C=C\C(=O)CC(=O)/C=C\c2ccc(O)c(OC)c2)ccc1O`, for which the Potency is > 46 µM (inactive).

As to `CN(C)C(=O)c1ccc(-c2ccc3ncnc(NC4CC4)c3c2)cc1`, the Potency is > 46 µM (inactive). Then `CCCCCCCCCC(=O)N[C@@H](CN1CCOCC1)[C@@H](O)c1ccccc1`, with > 46 µM (inactive); and `CC(=O)OC[C@@H]1O[C@@H](Oc2cc(OC(C)=O)c3c(=O)cc(-c4ccc(OC(C)=O)c(OC(C)=O)c4)oc3c2)[C@H](OC(C)=O)[C@H](OC(C)=O)[C@@H]1OC(C)=O`, with > 46 µM (inactive); and `CC(C)C[C@@H](CC(=O)N[C@@H](CCC(=O)O)CC(=O)O)NC(=O)[C@@H]1CCCC[C@H]1NC(=O)C[C@H](CCCN)NC(=O)C[C@H](CO)NC(=O)[C@@H]1CNCC[C@H]1N`, with > 46 µM (inactive). As to `C[C@H](O)[C@@H]1C(=O)N2C(C(=O)O)=C(SCCN=CN)C[C@@H]12`, the Potency is > 20.6 µM (inactive).
